IL-1B inflam inh: blocks inflammasome-driven IL-1 beta release; THP-1 LPS/ATP IL-1B secretion, AlphaLISA, 16 h; hits give low values; AID 743279; activity change, % at 57.5 µM; 360,000 tested, 4.7% active; in the data active = activity change below about -50%; inconclusive = mostly about -30% to -49%
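THP-1 cells pretreated 1 hr with compounds (up to 57.5 uM final), then stimulated with LPS (250 ng/mL final) plus ATP (1.25 mM final); secreted IL-1B measured by AlphaLISA after 16 hr, decreased signal indicating inhibition.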
HT1080NT lethal: kills 2HG-producing HT-1080-NT fibrosarcoma cells; 360,000 tested, 1.6% active; AID 686970; HT-1080-NT fibrosarcoma viability, CellTiter-Glo ATP luminescence, 48 h; Potency, µM (highest dose often 46.1 µM), for inactives: top-dose activity, negative = less viability, actives largely listed as cytotoxic;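 note: NT is the 2HG producing partner of a matched IDH1 knockdown line; potency is the fitted concentration of half-maximal effect; 0% = DMSO-treated cells and -100% = media-only wells without cells; nearly all actives have a fitted effect of over 55% in size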
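Luminescent CellTiter-Glo readout after 48 hours of compound exposure at 37 degrees C defined viability of HT-1080-NT cells. Activity was normalized to DMSO wells and cell-free media wells; concentration-response curves were fitted and assigned curve classes.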
TDP1 cell CPT: DT40-hTDP1 cell growth loss with CPT | chicken DT40 Tdp1-/-;hTDP1 cells + 20 nM CPT, ATP luminescence, 48 h | Potency, µM (series often up to 46.2 µM), without a hit: top-dose activity change, negative = growth inhibition, usual class: inhibitors | 420,000 tested, 12% active | AID 686979; note: potency is the fitted concentration of half-maximal effect; nearly all actives have a fitted effect of over 55% in size
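Chicken DT40 Tdp1-/- cells stably complemented with human TDP1 were seeded at 400 cells/well in medium containing 20 nM camptothecin, exposed to pin-transferred compounds, and grown at 37 °C for at least 48 hr. Viability was read as ATP luminescence.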
TDP1 cell noCPT: qHTS for Inhibitors of human tyrosyl-DNA phosphodiesterase 1 (TDP1): qHTS in cells in absence of CPT. DT40 Tdp1-/- hTDP1 cells, no CPT, ATP luminescence, 48 h. Potency, µM (series often up to 46.2 µM), for the others: at the top dose activity change, negative = growth inhibition, usual class: inhibitors. 420,000 tested, 15% active; note: potency is the fitted concentration of half-maximal effect; nearly all actives have a fitted effect of over 55% in size
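Luminescent ATP content (CellTiter-Glo) served as the growth readout. Knockout chicken DT40 cells expressing human TDP1 were exposed to compounds without camptothecin for a minimum 48 hr at 37 °C.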
HT1080 IDH1KD tx: toxicity to HT-1080 IDH1 knockdown cells (counter line); HT-1080 IDH1 knockdown viability, ATP luminescence, 48 h; Potency, µM (doses to about 46.1 µM), for the others: top-dose activity, negative = toxicity, hits mostly cytotoxic; 360,000 tested, 2% active; AID 686971;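 note: potency is the fitted concentration of half-maximal effect; 0% = DMSO wells and -100% = cell-free medium wells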
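After a 2 h attachment period, IDH1KD HT-1080 cells took pin-transferred compound for 48 h at 37 °C; ATP-based luminescence after 10 min room-temperature reagent incubation reported viability.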
* hit, by the source's call; ? = inconclusive; . = no result shown; ! = a repeat was not active; [ ] = dose if it differs, or a comment. Shown are actives, neighbours in structure and some others; about 19% of the full set was active somewhere. Unless noted, calls come from the whole dose curve; as a rule, active = well fitted curve in the direction sought with a large enough effect; inconclusive = small, poorly fitted or top-dose-only effect, or another doubt; inactive = no such curve, though single readings can be large; an effect the other way counts as inactive or inconclusive. Unless noted, % is set by controls: 0 for no effect and ±100 for the full control effect.

SMILES	IL-1B inflam inh	HT1080NT lethal	TDP1 cell CPT	TDP1 cell noCPT	HT1080 IDH1KD tx
O=C(Nc1nc(-c2ccccn2)cs1)C1COc2ccccc2O1 (stereo unspecified)	93.5	?	3.26µM*	5.17µM*	?
COc1cc(C(=O)Nc2cc(Cl)ccc2C)c(-n2cnnn2)cc1OC	-3.7	-2.0%	?	-4.3%	2.4%
COc1cc(CN2CCCC(N3CCN(c4ccc(F)cc4)CC3)C2)ccc1F (stereo unspecified)	-20.6	1.4%	20.6µM*	?	-0.1%
Cc1ccccc1OCC(O)Cn1c(N2CCCCC2)nc2c1c(=O)[nH]c(=O)n2C (stereo unspecified)	57.4	1.9%	?	8.2µM*	-3.0%
CCS(=O)(=O)NCC(c1cccnc1)N1CCN(c2ccccc2OC)CC1 (stereo unspecified)	-10.4	8.6%	-14.4%	-15.0%	7.4%
CCOc1cc2[nH]c(=S)n(Cc3ccc(C(=O)NCCCN(CC)CC)cc3)c(=O)c2cc1OCC	57.5	?	?	?	?
Cc1ccc(C)c(N2CCN(C(=O)CCn3c(=O)c4cccn4c4cccnc43)CC2)c1	.	.	?	20.6µM*	.
CN(CC(=O)Nc1cccc(F)c1)C(=O)c1cc([N+](=O)[O-])ccc1N1CCCCC1	14.9	1.4%	?	29.1µM*	0.1%
CC(=O)c1cccc(NC(=O)c2ccc3c(c2)CCN3S(=O)(=O)c2ccccc2)c1	7.3	-20.2%	14.6µM*	20.6µM*	-9.6%
Cc1ccccc1OCCSc1nc2ccc(NC(=O)c3cccc(F)c3)cc2s1	.	.	16.4µM*	11.6µM*	.
CCc1nc2c(OCCn3cccc3)cccn2c1N(C)C(=O)c1cccs1	-21.9	24.0%	?	-20.9%	10.1%
CCOc1ccc(-c2cn3c(n2)sc2cc(C(=O)NCCc4ccc(OC)c(OC)c4)ccc23)cc1	.	.	11.6µM*	10.3µM*	.
CCCCn1cc(S(=O)(=O)c2ccc(CC)cc2)c(=O)c2cc(F)c(N3CCCC(C)C3)cc21 (stereo unspecified)	.	.	23.1µM*	23.1µM*	.
Cc1nc(SCC(=O)Nc2ccc(S(=O)(=O)N3CCOCC3)cc2)c2c(C)c(C)sc2n1	?	-8.8%	25.9µM*	?	?
Cc1ccc(C)c(C(=O)CCC(=O)N2CCN(c3cccc(C(F)(F)F)c3)CC2)c1	2.0	-1.0%[9.24 µM]	14.6µM*	11.6µM*	-11.2%
Oc1ccc(-c2nc3ccccc3s2)c(O)c1	33.1	-1.1%	3.7%	-3.3%	?
CC(=O)c1ccc(NC(=O)C2CCN(S(=O)(=O)c3ccc4c(c3)N(C(C)=O)CCO4)CC2)cc1	33.9	-2.7%	-23.8%	-22.1%	-4.0%
COc1ccc(C(=O)Nc2ccc(S(=O)(=O)N3CCCCC3)cc2)cc1OC	47.3	-7.5%	?	?	-28.2%
CCOC(=O)CN1C(=O)N[C@@H](CCc2ccccc2)[C@@H](C(=O)OC)[C@H]1C	-5.4	11.3%	-7.7%	-16.3%	5.1%
Cc1cccc(C)c1NC(=O)Nc1nc(CN(C)C)cs1	5.4	?	-7.0%	-12.6%	16.1%
O=C(c1ccc2c(c1)CCN2S(=O)(=O)c1ccccc1)N1CCN(c2ccccc2F)CC1	31.9	-12.4%	-22.2%	-1.1%	-7.2%
C=C1CCC[C@]2(C)C[C@H]3OC(=O)C(CNC(C)CCCC(C)C)[C@H]3CC12 (stereo partly specified)	-98.6*	?	?	20.6µM*	?
C=C1CCC[C@]2(C)C[C@H]3OC(=O)C(CN4CCOCC4)[C@H]3C[C@@H]12 (stereo partly specified)	-74.3*	-22.0%	?	?	-27.2%
CCN(c1ccc(C)cc1C)S(=O)(=O)c1nnc(NC(=O)c2ccccc2OC)s1	.	.	?	16.4µM*	.
Cc1cc(C)cc(-n2ccnc2SCC(=O)Nc2cccc3ccccc23)c1	.	.	20.6µM*	18.4µM*	.
SMILES	IL-1B inflam inh	HT1080NT lethal	TDP1 cell CPT	TDP1 cell noCPT	HT1080 IDH1KD tx
O=C(Cc1csc(Nc2nc(=S)[nH]c3ccccc23)n1)NCCCN1CCN(c2ccccc2F)CC1	-98.8*	20.6µM*	8.2µM*	14.6µM*	20.6µM*
CCCCOc1ccc(C(=O)N/C(=C\c2cccc([N+](=O)[O-])c2)C(=O)OCCC)cc1	-7.8	-23.9%	-0.1%	-5.4%	-2.3%
O=C(c1cccn1-c1nnc(N2CCCCC2)s1)N1CCN(c2ccc(Cl)cc2)CC1	.	.	?	25.9µM*	.
Cc1cc(=O)oc2cc(NC(=O)C(C)Oc3cccc(Cl)c3)ccc12 (stereo unspecified)	18.6	25.9µM*	?	?	?
COc1cc2c(cc1OC)CN(C(=O)c1ccc(-c3ccccc3)cc1)CC2	60.9	-2.2%	?	?	8.1%
Oc1ccc(N=C/C=C/c2cccc(Br)c2)cc1-c1nc2ccccc2s1	-14.9	-22.6%	11.6µM*	20.6µM*	?
CC(C)(C)N(Cc1ccccc1)C(=O)COC(=O)CCN1C(=O)C2CC=CCC2C1=O (stereo unspecified)	24.0	-2.1%	-3.0%	-15.1%	-12.3%
O=C(/C=C/c1c(F)cccc1Cl)N1CCc2ccccc2C1	-63.1*	-7.6%	?	?	-8.9%
COc1ccc2c(c1)c1c(c(=O)n(-c3ccccc3C)c(=O)n1C)n2C	.	.	-28.8%	-18.3%	.
Cc1ccc(-c2cc(C(=O)N3N=C(C(F)F)CC3(O)C(F)F)c3ccccc3n2)cc1C (stereo unspecified)	-71.3*	?	18.4µM*	?	?
[O-][n+]1onc2c1CCc1c-2nc(-c2ccccc2)n1OCc1ccccc1	-18.8	7.3%	?	-17.7%	-2.0%
CCCc1cc(C(=O)Nc2cccnc2)no1	-3.1	28.3%	9.2µM*	-5.2%	7.9%
CCn1cc(S(=O)(=O)c2ccc(OC)cc2)c(=O)c2cc(F)c(N3CCN(C)CC3)cc21	5.0	-17.7%	3.4%	11.5%	-8.8%
C=CCSC1=C(C#N)C(c2ccccc2Cl)C(C(=O)c2cccs2)C(O)(C(F)(F)F)N1 (stereo unspecified)	10.4	-10.6%	?	16.4µM*	-16.3%

High-throughput results (PubChem)
